# Reference: ChEMBL document CHEMBL1157539, “Thousands of chemical starting points for antimalarial lead identification” (Nature, 2010)
# Test system: Plasmodium falciparum
# Assay: GSK_TCMDC: Inhibition of Plasmodium falciparum Dd2 in whole red blood cells, using parasite LDH activity as an index of growth. Test compounds present at 2uM
# Type: functional
row,SMILES,Inhibition [%]
1,O=C(O)C(F)(F)F.O=C1CCCN1CCCNCc1ccc(-c2cccc(-c3nc4ccccc4[nH]3)c2)cc1,0
2,COCCCNc1sc(S(=O)(=O)c2ccccc2)nc1S(=O)(=O)c1ccc(Cl)cc1,87
3,CN1CCCN(Cc2cccc(-c3ccc(NS(=O)(=O)c4cccc5cccnc45)cc3)c2)CC1.O=C(O)C(F)(F)F,87
4,CC(C)(CNCc1ccc(F)c(F)c1)c1nc(-c2ccnc(N)n2)c(-c2ccc(Cl)c(O)c2)[nH]1.Cl,79
5,CCOc1ccc(C=CC(=O)Nc2ccc3nc(N4CCN(C)CC4)cc(C)c3c2)cc1OC,70
6,COc1ccc(Nc2ncc3c(-c4cccc(NC(=O)Cc5ccc(O)cc5)c4)c[nH]c3n2)cc1OC,99
7,Cc1cccc2nc(-c3ccc(-c4cccc(CN5CCN(CC6CCCN(C)C6)CC5)c4)s3)[nH]c12.O=C(O)C(F)(F)F (stereo unspecified),99
8,CCOC(=O)c1cc(C(=O)NCCCCN2CCC(c3cn(C)c4ccccc34)CC2)ccc1-c1ccc(C(F)(F)F)cc1,6
9,NCCCNc1nc(Nc2cccc(C(N)=O)c2)c2c(=O)[nH]ccc2n1.O=C(O)C(F)(F)F,49
10,COc1ccc(C2CC(c3ccccc3O)=NN2C(=O)c2ccco2)cc1OC (stereo unspecified),68
11,N=C(N)NCCCCN(Cc1ccccc1)c1ccccc1,98
12,CCOC(=O)NC1=NC(C)(C)N(OCCCOc2ccc(C)cc2C)C(NC(=O)OCC)=N1,98
13,CC(C)(CNC(=O)[C@@H]1CCCCN1)c1nc(-c2ccc(Cl)c(O)c2)c(-c2ccncc2)[nH]1.Cl,96
14,Cc1cc(CNCCCCCCCNCc2ccc(Cl)cc2)ccc1O,0
15,COc1ccc2nccc(N(C)CC3(O)CCC(NCc4ccc5c(n4)NC(=O)CS5)CC3)c2n1.Cl (stereo unspecified),23
16,COc1ccc(Nc2ncc3c(-c4ccc(NC(=O)c5cccc(C(F)(F)F)c5)cc4)c[nH]c3n2)cc1OC,30

row,SMILES,Inhibition [%]
1,CN1C(C)(C)CC(NC(=O)c2ccc(-c3cc4cc(Cl)c(Cl)cc4[nH]3)o2)CC1(C)C,43
2,COc1cc2ncnc(Nc3ccc4nc(Cc5ccccc5)[nH]c4c3)c2cc1OC.Cl,28
3,COc1ccc(CNCc2ccsc2)cc1-c1ccc(S(=O)(=O)NCCN2CCCC2)s1.O=C(O)C(F)(F)F,34
4,O=C(Nc1cccc(-c2cccc(-c3nc4ccccc4[nH]3)c2)c1)c1ccoc1,36
5,COc1ccc(-c2c(C(F)(F)F)nn(C)c2NC(=O)Nc2ccc(F)cc2F)cc1,99
6,COc1cc2nc(NCCN3CCOCC3)n3nc(-c4ccccc4)nc3c2cc1OC,98
7,NCc1ccc(-c2ccccc2CNC2CCN(Cc3ccccc3)CC2)cc1.O=C(O)C(F)(F)F,3
8,CN1CCN(c2nsc3ccc(-c4ccc(OCCN5CCCC5)cc4)cc23)CC1.O=C(O)C(F)(F)F,99
9,COc1ccc(-c2ccc(NC(=O)c3ccc(C#N)cc3)cc2)cc1CNC(C)C.O=C(O)C(F)(F)F,38
10,Cc1ccc(-c2nnc(Nc3ccc(C(=O)N4CCCCC4)cc3)c3ccccc23)cc1S(=O)(=O)NCC1CCCO1 (stereo unspecified),99
11,COc1ccccc1NC(=O)Nc1ccc(-c2ccc(-c3nc4cccc(C)c4[nH]3)s2)cc1,99
12,O=C(/C=C/c1ccc(Cl)c(Cl)c1)NCCCCCN1CCN(C(=O)Nc2ccc(C(F)(F)F)cc2)CC1,0
13,COc1ccc2ccccc2c1CCCCN1CCN(CC(c2ccc(F)cc2)N2CCC2)CC1.O=C(O)C(F)(F)F (stereo unspecified),51
14,CC(C)N1CCN(C(CN2CCN(CCCOc3ccc(-c4ccccc4)cc3)CC2)c2ccc(F)cc2)CC1.Cl (stereo unspecified),100
15,Cn1nc(-c2ccc(CN[C@@H]3CCc4ccc(O)cc43)cc2)c2cnc(NC3CCCC3)nc21,8

# Test system: HepG2
# Assay: GSK_TCMDC: Percent inhibition of human HepG2 cell line. Test compounds present at 10uM.
# Type: functional
row,SMILES,Inhibition [%]
1,CN1CCC(COc2ccc(CN3CCC(NC(=O)c4cccc(Cl)c4)CC3)cc2)CC1.O=C(O)C(F)(F)F,16
2,Br.C/C=C/C=C/C1=NCCc2cc(OCCC)ccc21,0
3,Oc1cccc(Nc2nc(NCc3ccccc3)c3ccccc3n2)c1,21
4,N#Cc1cccc(C(=O)Nc2ccc(-c3ccc(CN4CCCC4)cc3)cc2)c1.O=C(O)C(F)(F)F,38
5,O=C(NC1CCCCC1)N(Cc1cccc(-c2cccc(CNC3CCCC3)c2)c1)C1CCN(Cc2ccccc2)CC1.O=C(O)C(F)(F)F,64
6,C=C[C@H]1CN(CCCCCCC)CC[C@H]1CC(=O)Nc1cnnc2ccc(OC)cc12.O=C(O)C(=O)O,12
7,Cl.O=C(Nc1ccnc2ccccc12)NC1CCN(CCc2ccccc2)CC1,7
8,O=C(N/C=N/c1cc([N+](=O)[O-])c(-c2cccnc2)n1-c1ccc(O)cc1)c1ccccc1,17
9,Cl.O=C(NCCCCN1CCC(O)(c2ccc3c(c2)OCO3)CC1)c1ccc(NC(=O)c2ccc(Cl)cc2)cc1,15
10,O=C(O)C(F)(F)F.O=C1CCCN1CCCNCc1ccc(-c2cccc(-c3nc4ccccc4[nH]3)c2)cc1,19
11,COCCCNc1sc(S(=O)(=O)c2ccccc2)nc1S(=O)(=O)c1ccc(Cl)cc1,0
12,CN1CCCN(Cc2cccc(-c3ccc(NS(=O)(=O)c4cccc5cccnc45)cc3)c2)CC1.O=C(O)C(F)(F)F,44
13,CC(C)(CNCc1ccc(F)c(F)c1)c1nc(-c2ccnc(N)n2)c(-c2ccc(Cl)c(O)c2)[nH]1.Cl,41
14,CCOc1ccc(C=CC(=O)Nc2ccc3nc(N4CCN(C)CC4)cc(C)c3c2)cc1OC,0
15,COc1ccc(Nc2ncc3c(-c4cccc(NC(=O)Cc5ccc(O)cc5)c4)c[nH]c3n2)cc1OC,48
16,Cc1cccc2nc(-c3ccc(-c4cccc(CN5CCN(CC6CCCN(C)C6)CC5)c4)s3)[nH]c12.O=C(O)C(F)(F)F (stereo unspecified),47
17,CCOC(=O)c1cc(C(=O)NCCCCN2CCC(c3cn(C)c4ccccc34)CC2)ccc1-c1ccc(C(F)(F)F)cc1,25
18,NCCCNc1nc(Nc2cccc(C(N)=O)c2)c2c(=O)[nH]ccc2n1.O=C(O)C(F)(F)F,9
19,COc1ccc(C2CC(c3ccccc3O)=NN2C(=O)c2ccco2)cc1OC (stereo unspecified),11
20,N=C(N)NCCCCN(Cc1ccccc1)c1ccccc1,0

row,SMILES,Inhibition [%]
1,CCOC(=O)NC1=NC(C)(C)N(OCCCOc2ccc(C)cc2C)C(NC(=O)OCC)=N1,63
2,CC(C)(CNC(=O)[C@@H]1CCCCN1)c1nc(-c2ccc(Cl)c(O)c2)c(-c2ccncc2)[nH]1.Cl,0
3,Cc1cc(CNCCCCCCCNCc2ccc(Cl)cc2)ccc1O,13
4,COc1ccc2nccc(N(C)CC3(O)CCC(NCc4ccc5c(n4)NC(=O)CS5)CC3)c2n1.Cl (stereo unspecified),1
5,COc1ccc(Nc2ncc3c(-c4ccc(NC(=O)c5cccc(C(F)(F)F)c5)cc4)c[nH]c3n2)cc1OC,26
6,CN1C(C)(C)CC(NC(=O)c2ccc(-c3cc4cc(Cl)c(Cl)cc4[nH]3)o2)CC1(C)C,21
7,COc1cc2ncnc(Nc3ccc4nc(Cc5ccccc5)[nH]c4c3)c2cc1OC.Cl,0
8,COc1ccc(CNCc2ccsc2)cc1-c1ccc(S(=O)(=O)NCCN2CCCC2)s1.O=C(O)C(F)(F)F,39
9,O=C(Nc1cccc(-c2cccc(-c3nc4ccccc4[nH]3)c2)c1)c1ccoc1,19
10,COc1ccc(-c2c(C(F)(F)F)nn(C)c2NC(=O)Nc2ccc(F)cc2F)cc1,8
11,COc1cc2nc(NCCN3CCOCC3)n3nc(-c4ccccc4)nc3c2cc1OC,15
12,NCc1ccc(-c2ccccc2CNC2CCN(Cc3ccccc3)CC2)cc1.O=C(O)C(F)(F)F,20
13,CN1CCN(c2nsc3ccc(-c4ccc(OCCN5CCCC5)cc4)cc23)CC1.O=C(O)C(F)(F)F,57
14,COc1ccc(-c2ccc(NC(=O)c3ccc(C#N)cc3)cc2)cc1CNC(C)C.O=C(O)C(F)(F)F,19
15,Cc1ccc(-c2nnc(Nc3ccc(C(=O)N4CCCCC4)cc3)c3ccccc23)cc1S(=O)(=O)NCC1CCCO1 (stereo unspecified),0
16,COc1ccccc1NC(=O)Nc1ccc(-c2ccc(-c3nc4cccc(C)c4[nH]3)s2)cc1,71
17,O=C(/C=C/c1ccc(Cl)c(Cl)c1)NCCCCCN1CCN(C(=O)Nc2ccc(C(F)(F)F)cc2)CC1,26
18,COc1ccc2ccccc2c1CCCCN1CCN(CC(c2ccc(F)cc2)N2CCC2)CC1.O=C(O)C(F)(F)F (stereo unspecified),51
19,CC(C)N1CCN(C(CN2CCN(CCCOc3ccc(-c4ccccc4)cc3)CC2)c2ccc(F)cc2)CC1.Cl (stereo unspecified),100
20,Cn1nc(-c2ccc(CN[C@@H]3CCc4ccc(O)cc43)cc2)c2cnc(NC3CCCC3)nc21,12
